In the library only some 1.1% were active in any assay of this set; here they are far more common.
Yp Topo-I inh: Y. pestis Topo-I inhibition via cleavage products. Y. pestis Topo-I cleavage product accumulation, plate reader. activity, % at 10 µM. 360,000 compounds, 0.064% hits. AID 504884; in the data active means activity above about 50%, passing the limit was not always enough
PfHsp40 rescue: rescue of PfHsp40-mediated yeast toxicity; S. cerevisiae expressing PfHsp40, growth rescue, ATP luminescence; 340,000 compounds, 0.68% hits; growth rescue, % at 12.5 µM; in the data active means growth rescue above about 28%, passing the limit was not always enough;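 further: yeast W303a lacking pdr1 and pdr3 grown in galactose medium; growth measured after three days at 30 °C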
SARS 3CLpro inh: SARS-CoV 3CLpro protease inhibition; recombinant SARS-CoV 3CLpro, quenched FRET peptide cleavage; inhibition, % at 6 µM; AID 1706; 290,000 compounds, 0.14% hits; in the data active means inhibition above about 12%
BioA inh: blocks M. tuberculosis BioA enzyme activity; purified M. tuberculosis BioA enzyme, plate reader; inhibition, % at 9.99 µM; 360,000 compounds, 0.096% hits; in the data active means inhibition above about 40%
MazEF act: activators of E. coli MazEF toxin-antitoxin RNase | AID 504720 | 350,000 compounds, 0.32% hits | FAM/BHQ RNA-DNA oligo cleavage fluorescence, 5 h | activation, % at 20 µM; in the data active means activation above about 50%
Target sequence (P0AE70 whole entry, looked up): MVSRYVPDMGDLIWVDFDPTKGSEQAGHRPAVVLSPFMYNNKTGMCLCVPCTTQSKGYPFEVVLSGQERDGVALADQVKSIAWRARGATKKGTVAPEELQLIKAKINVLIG
BJeLR viability: kills HRASV12-expressing BJeLR cells; BJeLR (HRASV12) viability, CellTiter-Glo ATP luminescence, 48 h; inhibition, % (test concentration not listed); 300,000 compounds, 0.17% hits; AID 1554; in the data active means inhibition above about 50%
* marks the source's active call; other numbers are inactive results; ? = inconclusive; . = not tested or not shown; ! = not active in a repeat.

SMILES | Yp Topo-I inh | PfHsp40 rescue | SARS 3CLpro inh | BioA inh | MazEF act | BJeLR viability
Cc1nc(N/N=C/c2ccccn2)sc1C | . | . | -0.6 | . | 5.5 | .
Cc1ccc(CSc2ncnc3onc(C)c23)cc1 | 5.4 | 69.8* | 4.3 | . | -1.7 | -3.3
COc1ccc(NC(=O)N(C)C[C@@H]2OCCCC[C@@H](C)Oc3ccc(NC(=O)Nc4ccccc4)cc3C(=O)N([C@H](C)CO)C[C@H]2C)cc1 | . | . | . | 18.3 | . | .
COC(=O)N(C)C[C@H]1OCc2ccccc2-c2ccccc2C(=O)N([C@@H](C)CO)C[C@@H]1C | . | . | . | -1.0 | . | .
COc1ccc2c(c1)C(=O)CCC2c1ccccc1 (stereo not drawn) | 5.8 | ? | 4.2 | 1.4 | -16.0 | -12.0
CCc1c(C(=O)NCCc2cccc(C)c2)[nH]c(C)c1C(C)=O | 5.5 | 0.4 | -1.6 | 11.7 | 3.3 | 6.0
O=C(N/N=C/c1cccc(OC(=O)c2ccccc2Cl)c1)c1cccnc1 | 20.4 | 0.4 | -4.8 | 50.2* | 0.3 | -9.7
Nc1ncnc2c1ncn2[C@@H]1O[C@H](CNC(=O)[C@@H](N)C2CCCCC2)[C@@H](O)[C@H]1O | -2.7 | 73.2* | . | -2.9 | 1.7 | .
CCOC(=O)Cn1c2ccc(OC)cc2c2nc3ccccc3nc21 | 7.3 | 2.3 | -3.9 | -4.2 | 276.2* | 3.3
C/C(=N\Nc1ccc([N+](=O)[O-])cc1)c1ccc(O)cc1 | -21.8 | 180.0* | 7.3 | . | 4.8 | -1.9
CC(C)Cn1c(N2CCN(C(=O)c3cccs3)CC2)nc2ccccc21 | 31.4 | -1.2 | 0.1 | . | 7.5 | -8.7
Fc1ccc(CCNC(=S)Nc2ccc(F)c(Cl)c2)cc1 | 2.7 | 112.7* | 1.0 | . | 9.7 | -3.2
CCN(CC)c1ccc(N=Cc2ccc(N(CC)CC)cc2O)cc1 | -16.5 | -1.6 | 0.4 | . | 162.2* | 1.2
C#CCOCCOCCOCCNc1nc(N2CCN(C(=O)CCCCCCCCCCNC(=O)[C@H]([C@@H](C)CC)n3cc(CCCCN=C(N)N)nn3)CC2)nc(N2CCN(C(=O)CCCCCCCCCCNC(=O)[C@H](CO)n3cc(CCCCCN)nn3)CC2)n1 | -22.3 | 8.9 | . | -2.7 | -39.9 | .
c1cnc2c(c1)ccc1cccnc12 | -9.3 | 57.1* | 0.1 | -1.4 | 7.8 | 56.1*!
O=C(O)C(Cc1ccccc1)n1c(=S)[nH]c2ccccc2c1=O (stereo not drawn) | -8.5 | -0.2 | -0.3 | 0.8 | 7.1 | -6.8
CC1=NNC(=O)/C1=C\c1cn(-c2ccccc2)nc1-c1ccc(F)cc1 | 8.7 | -0.4 | -3.9 | -2.2 | 9.4 | 4.1
CCOc1ccc(CC(=O)Nc2nccs2)cc1OCC | -9.3 | 37.9* | -1.8 | . | 0.8 | 3.3
CN1CCN(c2ccc(C(CC(N)=O)NC(=O)c3ccccc3)cc2[N+](=O)[O-])CC1 (stereo not drawn) | 9.0 | 37.0* | -1.8 | 2.7 | 3.8 | -4.1
CCCNC(=O)/C(C#N)=C1\N=C(NC(=O)c2ccco2)c2ccccc21 | -10.8 | 0.0 | -0.8 | . | 90.0* | 13.9
Brc1ccc(OCc2ccccc2)c(CNCc2ccncc2)c1 | 47.2 | 122.5* | -5.8 | 1.9 | 5.5 | 7.2
CCOc1ccc(Cn2c3ccc(OC)cc3c3nc4ccccc4nc32)cc1OC | 8.3 | 0.4 | 2.5 | . | -21.1 | -1.4
Cn1cc(C(=O)N/N=C/C=C/c2ccccc2)ccc1=O | -2.8 | 50.7* | 5.1 | 1.5 | -1.2 | 0.9
COc1cc([N+](=O)[O-])cc(/C=N/NC(=O)C(O)(c2ccccc2)c2ccccc2)c1O | -1.4 | 30.0* | -2.5 | 1.4 | 3.9 | -4.2
CCN(CC)CCCNC(=O)c1cn(CC)c2ccc(S(=O)(=O)N3CCc4ccccc4C3)cc2c1=O | 4.3 | -0.4 | 1.4 | . | 11.2 | 2.8
SMILES | Yp Topo-I inh | PfHsp40 rescue | SARS 3CLpro inh | BioA inh | MazEF act | BJeLR viability
Cc1ccc(-n2c(O)c(C=Nc3ccccc3N)c(=O)[nH]c2=O)cc1C | 6.5 | 39.6* | 0.2 | -0.3 | -23.8 | -2.6
COc1cc(C(=O)NC2CCN(Cc3ccccc3)CC2)cc(Cl)c1OC | 1.9 | 0.9 | 2.5 | -0.4 | 8.2 | -1.9
C[C@@H]1CN([C@H](C)CO)C(=O)c2cccc(NC(=O)NC3CCCCC3)c2O[C@@H]1CN(C)C(=O)Nc1ccc2c(c1)OCO2 | . | . | . | 2.7 | . | .
Fc1ccc(NC(=S)NCCc2ccc(Cl)cc2)cc1 | -8.7 | -0.2 | -4.2 | 1.8 | 1.6 | -7.3
COc1cc(/C=N/NC(=O)c2cccnc2)ccc1OC(=O)c1ccc2c(c1)OCO2 | 19.0 | 0.2 | -2.4 | 1.3 | 72.2* | -2.7
COCC(=O)Nc1ccc2c(c1)OC[C@@H](C)N(C(=O)c1ccncc1)C[C@H](C)[C@@H](OC)CN(C)C2=O | . | . | . | -2.0 | . | .
CCCCCCCCCCCC(=O)c1c(O)cccc1O | -5.2 | 165.0* | 2.2 | 0.6 | -13.9 | 1.6

Compound activity from PubChem BioAssay.
